Tests used:
Experiment in all cases: DAPPL (digital affinity profiling via proximity ligation, sequencing); 10 mM Tris-HCl pH 7.5, 50 mM NaCl, 1 mM DTT, 4% glycerol, room temperature, 30 min; GST-TFs on glutathione beads, 16-mer random dsDNA library, 0.1% formaldehyde crosslink after washing; high values mean tight binding
Settings in all cases: protein: recombinant; tags: N-terminal GST; dsDNA, one strand shown
ERF = molecular target: T1, ERF (Homo sapiens, UniProt P50548 1-548)
T1 sequence: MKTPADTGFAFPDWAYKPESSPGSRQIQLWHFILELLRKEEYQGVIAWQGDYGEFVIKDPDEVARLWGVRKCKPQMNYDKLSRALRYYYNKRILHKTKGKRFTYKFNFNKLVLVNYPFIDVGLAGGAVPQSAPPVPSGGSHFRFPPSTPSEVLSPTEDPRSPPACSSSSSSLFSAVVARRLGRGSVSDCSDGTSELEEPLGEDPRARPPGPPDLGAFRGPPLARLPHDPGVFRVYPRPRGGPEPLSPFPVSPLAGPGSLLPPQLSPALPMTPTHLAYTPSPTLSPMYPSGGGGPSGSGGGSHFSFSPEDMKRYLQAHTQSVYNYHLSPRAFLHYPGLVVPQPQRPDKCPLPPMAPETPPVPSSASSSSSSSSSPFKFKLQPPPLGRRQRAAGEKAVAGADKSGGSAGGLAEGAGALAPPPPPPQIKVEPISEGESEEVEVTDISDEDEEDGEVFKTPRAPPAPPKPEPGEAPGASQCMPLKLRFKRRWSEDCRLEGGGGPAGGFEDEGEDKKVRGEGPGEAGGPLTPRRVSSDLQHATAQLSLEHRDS
Method in brief: (§1)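 Pools of DNA-barcoded human transcription factors, expressed in yeast as GST fusions on glutathione beads and combined with a tag-only sample, were incubated with 200 nmole of a 16-mer random double-stranded DNA library. Incubation took 30 min at room temperature in Tris/NaCl/DTT/glycerol buffer and was followed by washing, 0.1% formaldehyde crosslinking, proximity ligation (BsaI/T4 ligase, 1 h, 37 °C), PCR amplification and sequencing on an Illumina NextSeq500. Binding signal is the ratio of a hexamer's read frequency for a factor to its frequency for the tag-only sample.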

ETV3L = molecular target: T2, ETV3L (Homo sapiens, UniProt Q6ZN32 1-361)
T2 sequence: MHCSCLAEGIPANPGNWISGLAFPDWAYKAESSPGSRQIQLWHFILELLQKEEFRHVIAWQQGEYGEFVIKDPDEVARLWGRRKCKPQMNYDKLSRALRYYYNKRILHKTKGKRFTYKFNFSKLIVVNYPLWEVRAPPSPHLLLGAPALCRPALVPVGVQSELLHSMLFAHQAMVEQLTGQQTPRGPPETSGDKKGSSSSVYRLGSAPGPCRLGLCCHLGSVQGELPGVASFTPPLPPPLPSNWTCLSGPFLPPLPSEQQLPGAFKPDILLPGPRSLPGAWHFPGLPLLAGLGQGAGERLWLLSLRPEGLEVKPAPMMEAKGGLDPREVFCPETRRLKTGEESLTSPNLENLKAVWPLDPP
Method in brief: as §1

ETS2 = molecular target: T3, ETS2 (Homo sapiens, UniProt P15036 1-469)
T3 sequence: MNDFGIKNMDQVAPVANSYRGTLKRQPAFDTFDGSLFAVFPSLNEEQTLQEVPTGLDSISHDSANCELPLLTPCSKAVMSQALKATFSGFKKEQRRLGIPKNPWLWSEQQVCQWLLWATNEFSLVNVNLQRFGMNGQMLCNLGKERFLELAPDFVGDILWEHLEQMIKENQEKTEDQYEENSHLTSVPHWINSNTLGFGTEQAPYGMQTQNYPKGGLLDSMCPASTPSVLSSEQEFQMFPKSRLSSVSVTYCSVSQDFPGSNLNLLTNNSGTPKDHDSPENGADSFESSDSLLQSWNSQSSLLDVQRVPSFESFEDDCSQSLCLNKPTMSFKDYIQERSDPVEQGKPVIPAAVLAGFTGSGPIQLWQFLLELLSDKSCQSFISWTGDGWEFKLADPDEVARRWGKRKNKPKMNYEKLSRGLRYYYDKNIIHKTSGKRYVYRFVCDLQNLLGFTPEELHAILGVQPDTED
Method in brief: as §1

SPDEF = molecular target: T4, SPDEF (Homo sapiens, UniProt O95238 1-335)
T4 sequence: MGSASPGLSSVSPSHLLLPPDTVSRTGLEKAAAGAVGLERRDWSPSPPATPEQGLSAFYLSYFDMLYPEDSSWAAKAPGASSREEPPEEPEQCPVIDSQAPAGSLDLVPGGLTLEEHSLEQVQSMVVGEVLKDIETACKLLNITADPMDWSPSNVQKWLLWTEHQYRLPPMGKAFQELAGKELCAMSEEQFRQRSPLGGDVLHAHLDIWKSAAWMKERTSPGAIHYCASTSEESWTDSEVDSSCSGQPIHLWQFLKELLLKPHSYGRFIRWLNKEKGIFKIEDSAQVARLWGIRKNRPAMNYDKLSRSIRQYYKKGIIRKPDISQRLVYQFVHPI
Method in brief: as §1

ETV7 = molecular target: T5, ETV7 (Homo sapiens, UniProt Q9Y603 1-341)
T5 sequence: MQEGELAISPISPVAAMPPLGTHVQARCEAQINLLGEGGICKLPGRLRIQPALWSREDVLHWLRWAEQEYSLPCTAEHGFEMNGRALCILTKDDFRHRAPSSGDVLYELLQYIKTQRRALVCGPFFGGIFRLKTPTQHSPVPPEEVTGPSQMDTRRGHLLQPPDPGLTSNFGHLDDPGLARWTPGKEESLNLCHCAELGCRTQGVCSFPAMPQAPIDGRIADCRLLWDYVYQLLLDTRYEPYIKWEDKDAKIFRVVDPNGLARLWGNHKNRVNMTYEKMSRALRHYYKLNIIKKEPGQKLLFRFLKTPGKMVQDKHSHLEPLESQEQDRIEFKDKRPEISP
Method in brief: as §1

ELF5 = molecular target: T6, ELF5 (Homo sapiens, UniProt Q9UKW6-2 1-255)
T6 sequence: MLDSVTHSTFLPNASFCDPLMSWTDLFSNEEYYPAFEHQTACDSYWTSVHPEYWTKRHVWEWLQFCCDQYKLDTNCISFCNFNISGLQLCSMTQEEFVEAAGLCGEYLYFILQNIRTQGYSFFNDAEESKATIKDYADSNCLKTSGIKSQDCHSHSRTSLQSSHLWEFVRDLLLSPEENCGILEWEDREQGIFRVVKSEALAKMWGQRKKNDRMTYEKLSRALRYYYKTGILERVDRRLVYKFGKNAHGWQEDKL
Method in brief: as §1

ETV3 = molecular target: T7, ETV3 (Homo sapiens, UniProt P41162-2 1-143)
T7 sequence: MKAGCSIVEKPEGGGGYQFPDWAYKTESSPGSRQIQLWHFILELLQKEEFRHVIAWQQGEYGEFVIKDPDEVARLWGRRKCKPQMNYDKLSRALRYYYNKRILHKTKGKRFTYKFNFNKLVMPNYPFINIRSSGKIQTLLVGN
Method in brief: as §1

ETV6 = ETV6 (Homo sapiens, UniProt P41212 1-452)
Method in brief: as §1

Sequence of ETV6 (P41212 whole entry): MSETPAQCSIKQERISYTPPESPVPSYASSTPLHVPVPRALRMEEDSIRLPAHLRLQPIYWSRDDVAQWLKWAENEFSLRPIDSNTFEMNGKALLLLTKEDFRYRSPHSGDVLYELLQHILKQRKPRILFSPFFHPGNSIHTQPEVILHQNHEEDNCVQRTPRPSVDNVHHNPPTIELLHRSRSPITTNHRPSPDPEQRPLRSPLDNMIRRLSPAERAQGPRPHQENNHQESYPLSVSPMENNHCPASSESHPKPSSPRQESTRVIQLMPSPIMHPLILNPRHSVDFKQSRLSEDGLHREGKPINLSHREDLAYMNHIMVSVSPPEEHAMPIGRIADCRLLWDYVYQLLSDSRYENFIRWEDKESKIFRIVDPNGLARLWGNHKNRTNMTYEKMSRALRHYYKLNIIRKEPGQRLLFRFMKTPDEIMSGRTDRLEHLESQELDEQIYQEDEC

Sequence | binding signal (ERF) | binding signal (ETV3L) | binding signal (ETS2) | binding signal (SPDEF) | binding signal (ETV7) | binding signal (ELF5) | binding signal (ETV3) | binding signal (ETV6)
AATTTC | 1.7 fold enrichment (6-mer frequency, TF over GST control) | 1.73 fold enrichment (6-mer frequency, TF over GST control) | 1.83 fold enrichment (6-mer frequency, TF over GST control) | 1.59 fold enrichment (6-mer frequency, TF over GST control) | 1.74 fold enrichment (6-mer frequency, TF over GST control) | 2.31 fold enrichment (6-mer frequency, TF over GST control) | 1.78 fold enrichment (6-mer frequency, TF over GST control) | 1.94 fold enrichment (6-mer frequency, TF over GST control)
TTGGTT | 1.43 fold enrichment (6-mer frequency, TF over GST control) | 1.45 fold enrichment (6-mer frequency, TF over GST control) | 1.48 fold enrichment (6-mer frequency, TF over GST control) | 1.45 fold enrichment (6-mer frequency, TF over GST control) | 1.52 fold enrichment (6-mer frequency, TF over GST control) | 1.37 fold enrichment (6-mer frequency, TF over GST control) | 1.36 fold enrichment (6-mer frequency, TF over GST control) | 1.44 fold enrichment (6-mer frequency, TF over GST control)
AAGAAA | 1.24 fold enrichment (6-mer frequency, TF over GST control) | 1.26 fold enrichment (6-mer frequency, TF over GST control) | 1.24 fold enrichment (6-mer frequency, TF over GST control) | 1.09 fold enrichment (6-mer frequency, TF over GST control) | 1.26 fold enrichment (6-mer frequency, TF over GST control) | 1.2 fold enrichment (6-mer frequency, TF over GST control) | 1.16 fold enrichment (6-mer frequency, TF over GST control) | 1.22 fold enrichment (6-mer frequency, TF over GST control)
TATGAC | 1.39 fold enrichment (6-mer frequency, TF over GST control) | 1.36 fold enrichment (6-mer frequency, TF over GST control) | 1.31 fold enrichment (6-mer frequency, TF over GST control) | 1.33 fold enrichment (6-mer frequency, TF over GST control) | 1.29 fold enrichment (6-mer frequency, TF over GST control) | 1.29 fold enrichment (6-mer frequency, TF over GST control) | 1.2 fold enrichment (6-mer frequency, TF over GST control) | 1.25 fold enrichment (6-mer frequency, TF over GST control)
CTCCAA | 1.32 fold enrichment (6-mer frequency, TF over GST control) | 1.28 fold enrichment (6-mer frequency, TF over GST control) | 1.32 fold enrichment (6-mer frequency, TF over GST control) | 1.33 fold enrichment (6-mer frequency, TF over GST control) | 1.52 fold enrichment (6-mer frequency, TF over GST control) | 1.23 fold enrichment (6-mer frequency, TF over GST control) | 1.23 fold enrichment (6-mer frequency, TF over GST control) | 1.28 fold enrichment (6-mer frequency, TF over GST control)
TCCTCC | 1.46 fold enrichment (6-mer frequency, TF over GST control) | 1.55 fold enrichment (6-mer frequency, TF over GST control) | 1.51 fold enrichment (6-mer frequency, TF over GST control) | 1.61 fold enrichment (6-mer frequency, TF over GST control) | 1.44 fold enrichment (6-mer frequency, TF over GST control) | 2.04 fold enrichment (6-mer frequency, TF over GST control) | 1.55 fold enrichment (6-mer frequency, TF over GST control) | 1.51 fold enrichment (6-mer frequency, TF over GST control)
TATGGG | 1.19 fold enrichment (6-mer frequency, TF over GST control) | 1.13 fold enrichment (6-mer frequency, TF over GST control) | 1.15 fold enrichment (6-mer frequency, TF over GST control) | 1.14 fold enrichment (6-mer frequency, TF over GST control) | 1.24 fold enrichment (6-mer frequency, TF over GST control) | 1.16 fold enrichment (6-mer frequency, TF over GST control) | 1.17 fold enrichment (6-mer frequency, TF over GST control) | 1.34 fold enrichment (6-mer frequency, TF over GST control)
TTTTGT | 1.33 fold enrichment (6-mer frequency, TF over GST control) | 1.34 fold enrichment (6-mer frequency, TF over GST control) | 1.29 fold enrichment (6-mer frequency, TF over GST control) | 1.35 fold enrichment (6-mer frequency, TF over GST control) | 1.22 fold enrichment (6-mer frequency, TF over GST control) | 1.33 fold enrichment (6-mer frequency, TF over GST control) | 1.34 fold enrichment (6-mer frequency, TF over GST control) | 1.24 fold enrichment (6-mer frequency, TF over GST control)
CATATA | 1.04 fold enrichment (6-mer frequency, TF over GST control) | 1.09 fold enrichment (6-mer frequency, TF over GST control) | 1.08 fold enrichment (6-mer frequency, TF over GST control) | 1.02 fold enrichment (6-mer frequency, TF over GST control) | 1.1 fold enrichment (6-mer frequency, TF over GST control) | 1.01 fold enrichment (6-mer frequency, TF over GST control) | 1.09 fold enrichment (6-mer frequency, TF over GST control) | 1.12 fold enrichment (6-mer frequency, TF over GST control)
ACGTAT | 1.15 fold enrichment (6-mer frequency, TF over GST control) | 1.28 fold enrichment (6-mer frequency, TF over GST control) | 1.27 fold enrichment (6-mer frequency, TF over GST control) | 1.36 fold enrichment (6-mer frequency, TF over GST control) | 1.25 fold enrichment (6-mer frequency, TF over GST control) | 1.16 fold enrichment (6-mer frequency, TF over GST control) | 1.26 fold enrichment (6-mer frequency, TF over GST control) | 1.22 fold enrichment (6-mer frequency, TF over GST control)
CTCACA | 1.29 fold enrichment (6-mer frequency, TF over GST control) | 1.38 fold enrichment (6-mer frequency, TF over GST control) | 1.31 fold enrichment (6-mer frequency, TF over GST control) | 1.33 fold enrichment (6-mer frequency, TF over GST control) | 1.24 fold enrichment (6-mer frequency, TF over GST control) | 1.31 fold enrichment (6-mer frequency, TF over GST control) | 1.3 fold enrichment (6-mer frequency, TF over GST control) | 1.24 fold enrichment (6-mer frequency, TF over GST control)
CTGATA | 1.16 fold enrichment (6-mer frequency, TF over GST control) | 1.21 fold enrichment (6-mer frequency, TF over GST control) | 1.17 fold enrichment (6-mer frequency, TF over GST control) | 1.15 fold enrichment (6-mer frequency, TF over GST control) | 1.08 fold enrichment (6-mer frequency, TF over GST control) | 1.2 fold enrichment (6-mer frequency, TF over GST control) | 1.26 fold enrichment (6-mer frequency, TF over GST control) | 1.06 fold enrichment (6-mer frequency, TF over GST control)
TCTTCG | 1.45 fold enrichment (6-mer frequency, TF over GST control) | 1.48 fold enrichment (6-mer frequency, TF over GST control) | 1.55 fold enrichment (6-mer frequency, TF over GST control) | 1.49 fold enrichment (6-mer frequency, TF over GST control) | 1.46 fold enrichment (6-mer frequency, TF over GST control) | 1.4 fold enrichment (6-mer frequency, TF over GST control) | 1.49 fold enrichment (6-mer frequency, TF over GST control) | 1.36 fold enrichment (6-mer frequency, TF over GST control)
TTGTTA | 1.28 fold enrichment (6-mer frequency, TF over GST control) | 1.35 fold enrichment (6-mer frequency, TF over GST control) | 1.34 fold enrichment (6-mer frequency, TF over GST control) | 1.26 fold enrichment (6-mer frequency, TF over GST control) | 1.35 fold enrichment (6-mer frequency, TF over GST control) | 1.29 fold enrichment (6-mer frequency, TF over GST control) | 1.3 fold enrichment (6-mer frequency, TF over GST control) | 1.33 fold enrichment (6-mer frequency, TF over GST control)
AACCTA | 1.03 fold enrichment (6-mer frequency, TF over GST control) | 1.05 fold enrichment (6-mer frequency, TF over GST control) | 1.11 fold enrichment (6-mer frequency, TF over GST control) | 1.08 fold enrichment (6-mer frequency, TF over GST control) | 1.03 fold enrichment (6-mer frequency, TF over GST control) | 1.07 fold enrichment (6-mer frequency, TF over GST control) | 1.07 fold enrichment (6-mer frequency, TF over GST control) | 1.1 fold enrichment (6-mer frequency, TF over GST control)

— PMC7862700, “An all-to-all approach to the identification of sequence-specific readers for epigenetic DNA modifications on cytosine”
